Values joined by “and” are separate entries in the source; they are usually repeats but may differ in a detail not shown here. Identical values can stand only once. Results filed as inconclusive are left out. Where a call stands in place of a potency, no number is given. Active and inactive are the calls of the source. Calls follow the shape of the dose curve; as a rule, active = well fitted inhibition curve with a large enough effect in the signal ratio in the repeat runs (not every such curve was filed as active); inconclusive = weak or mixed curves, or effect the other way; inactive = no such curve, though single readings can be large or run the other way; the % refers to the signal ratio.

Sequence of Peroxisome proliferator-activated receptor delta (Homo sapiens) (Q03181 whole entry, looked up): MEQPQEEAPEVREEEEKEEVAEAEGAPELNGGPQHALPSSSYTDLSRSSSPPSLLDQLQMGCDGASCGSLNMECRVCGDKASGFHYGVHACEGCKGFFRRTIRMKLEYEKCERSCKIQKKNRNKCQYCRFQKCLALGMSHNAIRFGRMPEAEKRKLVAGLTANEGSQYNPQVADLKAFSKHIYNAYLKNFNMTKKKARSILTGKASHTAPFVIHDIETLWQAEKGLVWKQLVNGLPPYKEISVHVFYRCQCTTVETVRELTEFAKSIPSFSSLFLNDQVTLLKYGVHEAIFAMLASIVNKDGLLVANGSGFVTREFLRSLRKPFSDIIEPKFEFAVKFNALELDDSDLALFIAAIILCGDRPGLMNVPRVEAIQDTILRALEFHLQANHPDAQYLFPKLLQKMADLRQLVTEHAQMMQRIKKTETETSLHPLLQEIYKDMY

One test concerns the target Peroxisome proliferator-activated receptor delta (Homo sapiens) (UniProt Q03181). Briefly: qHTS assay to identify small molecule antagonists of the peroxisome proliferator-activated receptor delta (PPARd) signaling pathway (AID 743215).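 Also: cells stimulated with agonist L165041 at 300 nM final during compound exposure.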 The settings on record: HEK293H PPARd-UAS-bla, beta-lactamase FRET ratio, antagonist, 17 h; series mostly up to 62 µM. The method, boiled down:
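Antagonist-mode beta-lactamase reporter screen: HEK293H cells with UAS-bla under PPARd control, stimulated by 300 nM L165041 (final) alongside test compound for 17 h at 37 C, then FRET fluorescence after 2 h substrate incubation.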
In general terms: Quantitative high-throughput screening tests each substance at several concentrations.
In the case of `CCCCNC(=O)NS(=O)(=O)c1ccc(N)cc1`, the outcome was inactive.

Consider `N[C@@H](Cc1c[nH]c2ccccc12)C(=O)O`, for which the outcome was inactive.

On to `COC(=O)c1ccc(O)cc1`, for which the result was inactive.

For the compound `Oc1cccc(O)c1`, the outcome was inactive.

For `CC(C)CC(C)CC(O)CC(C)C` (stereo not given), the outcome was inactive.

For `CCCCOCCOCCOC(C)=O`, the result was inactive.

Regarding `COCCOCCOC`, the outcome was inactive.

As to `CCOC(=O)C(C)(C)Oc1ccc(Cl)cc1`, the result was inactive.

As for `CC(O)COc1ccccc1` (stereo not given), the result was inactive.

On to `Cc1cccc(C)c1O`, for which the result was inactive.

Take `COC(=O)c1ccc(C=O)cc1`: the result was inactive.

On to `Cc1cccc2ccccc12`, for which the result was inactive.

Consider `CC(=O)CCC(C)C`, for which the outcome was inactive.

As to `O=[N+]([O-])c1ccc(O)cc1`, the result was inactive.

For `Cc1c(N(C)CS(=O)(=O)O)c(=O)n(-c2ccccc2)n1C`, the result was inactive.

Another test deals with Bile acid receptor (Homo sapiens) (UniProt Q96RI1). Nature of the test: qHTS assay to identify small molecule antagonists of the farnesoid-X-receptor (FXR) signaling pathway (AID 743217). Also: potency is read from the fitted curve at half-maximal effect. The settings on record: HEK293T FXR-UAS-bla, beta-lactamase ratio, CDCA-stimulated, 16 h; series mostly up to 62.6 µM. The method, boiled down: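 Beta-lactamase reporter under UAS control in HEK 293T cells; compound exposure 16 h at 37 °C in the presence of chenodeoxycholic acid (50 uM final); signal from B/G FRET substrate after 2 h at room temperature.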
Sequence of Bile acid receptor (Homo sapiens) (Q96RI1 whole entry, looked up): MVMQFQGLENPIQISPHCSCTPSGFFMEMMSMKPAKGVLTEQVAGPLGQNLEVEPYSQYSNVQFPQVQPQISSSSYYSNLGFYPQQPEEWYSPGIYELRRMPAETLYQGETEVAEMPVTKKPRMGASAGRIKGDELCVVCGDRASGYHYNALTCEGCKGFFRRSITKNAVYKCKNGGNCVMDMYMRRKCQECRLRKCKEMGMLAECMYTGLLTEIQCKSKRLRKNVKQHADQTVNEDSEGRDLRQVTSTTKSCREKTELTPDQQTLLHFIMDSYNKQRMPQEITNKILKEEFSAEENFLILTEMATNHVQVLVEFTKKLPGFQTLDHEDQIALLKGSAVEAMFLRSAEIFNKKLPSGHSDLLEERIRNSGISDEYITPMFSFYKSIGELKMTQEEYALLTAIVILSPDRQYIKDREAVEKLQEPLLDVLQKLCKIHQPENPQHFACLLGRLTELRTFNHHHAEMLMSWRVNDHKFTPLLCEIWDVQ
As for `CCCCCCCCCCCCCCCCCC(=O)OCC(O)CO` (stereo not given), the Potency entry was “inactive”.

In the case of `COCC(C)N` (stereo not given), the Potency result is “inactive”.

For `CCCCCCCCCCCCCC(=O)OC(C)C`, the Potency result was “inactive”.

Consider `CCCCC/C(C=O)=C\c1ccccc1`, for which the Potency entry is “inactive”.

`C=CCOC(=O)CC(C)C`: the Potency entry is “inactive”.

In the case of `CC(=O)c1ccc(S(=O)(=O)NC(=O)NC2CCCCC2)cc1`, the Potency result is “inactive”.

In the case of `Oc1cccc(O)c1`, the Potency result is “inactive”.

Regarding `COc1ccccc1O`, the Potency result was “inactive”.

As to `CC(C)CC(C)CC(O)CC(C)C` (stereo not given), the Potency entry is “inactive”.

Take `O=C1CCCCCN1`: the Potency entry is “inactive”.

For `O=c1c(-c2ccc(O)cc2)coc2cc(O)cc(O)c12`, the Potency is 38.9 µM (active) and 26.6 µM (active).

With `O=C(O)Cc1cccc2ccccc12`, the Potency result is “inactive”.

With `COc1cc(O)c(C(=O)c2ccccc2)cc1S(=O)(=O)O`, the Potency result is “inactive”.

In the case of `Cn1cnc2c1c(=O)[nH]c(=O)n2C`, the Potency entry was “inactive”.

On to `COCCOCCOC`, for which the Potency entry was “inactive”.

For the origin of these results see PubChem BioAssay (Tox21).
